The record followed here is PubChem BioAssay (NCI).

What all share (assay): NCI-60 one-dose screen, 48 h (100 = growth as untreated, 0 = no growth, -100 = all killed)
Common to all, as to conditions: 10 µM unless noted

In assay [1] the test system is HCT-15 colon.
Assay [2] relates to HT29 colon.
Assay [3] deals with SNB-75 CNS.
Assay [4] relates to SNB-19 CNS.
Assay [5] concerns U251 CNS.
Assay [6] has as its system PC-3 prostate.
Assay [7] concerns SK-MEL-5 melanoma.
The subject of assay [8] is UACC-62 melanoma.
Assay [9] deals with LOX IMVI melanoma.
Assay [10] deals with SK-MEL-28 melanoma.
For assay [11], the system named is SK-MEL-2 melanoma.
For assay [12], the system named is EKVX NSCLC.
Assay [13] concerns SN12C renal.
Assay [14] deals with UO-31 renal.
In assay [15] the test system is TK-10 renal.
Assay [16] concerns ACHN renal.
The subject of assay [17] is CAKI-1 renal.
For assay [18], the system named is A498 renal.
The test system of assay [19] is HL-60(TB) leukemia.
The test system of assay [20] is CCRF-CEM leukemia.

“And” between values parts separate entries of the source, which are not always exact repeats. Equal values may be shown once. This is part of a sample that, as a whole, favours compounds with a hit. Of some 83,000 tested, about 20% had one in any assay.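 The test compound was applied at a single concentration to cells in 96-well plates for 48 hours, and percent growth was recorded.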 The source made the active and inactive calls. How the source made its calls: active means growth percent below 10; inactive means the rest.

In the case of `CC[C@H](C)[C@H](NC(=O)CN(C)C)C(=O)N(C)[C@H](C[C@@H](OC(C)=O)c1nc(C(=O)NC23C4C5C2C2C3C4C52C(=O)OC)cs1)C(C)C` (stereo not given in full), the growth was 14.7% (inactive) in [1]; 2.31% (active) in [2]; 30.1% (inactive) in assay [3]; 40.2% (inactive) in assay [4]; 16.7% (inactive) in assay [5]; 25.6% (inactive) in [6]. The growth in [7] is 5.45% (active); in assay [8] it was 29.9% (inactive); in assay [9], 15.3% (inactive); in assay [10], 61.5% (inactive); in assay [11], 34% (inactive); in [12], 40.4% (inactive). Besides, the growth was 31.8% (inactive) in assay [13]; 54.9% (inactive) in assay [14]; 57.7% (inactive) in assay [15]; 42.6% (inactive) in assay [16]; 44.8% (inactive) in [17]; -1.71% (active) in [18]. The growth in [19] is -26.5% (active); in assay [20], 6.24% (active).
As for `N#CCc1ccc(CC#N)cc1`, the growth in assay [1] was 96.5% (inactive); in [2] it was 92.4% (inactive); in assay [3], 101% (inactive); in assay [4], 93.2% (inactive); in assay [5] it was 93.6% (inactive); in assay [6], 91.2% (inactive). The growth in assay [7] was 101% (inactive); in assay [8] it was 92.3% (inactive); in assay [9], 101% (inactive); in assay [10], 101% (inactive); in [11], 99.4% (inactive); in assay [12], 97.7% (inactive). Further, the growth in [13] is 86.7% (inactive); in assay [14], 89.8% (inactive); in assay [15], 100% (inactive); in assay [16], 103% (inactive); in [17], 97.1% (inactive); in assay [18], 78.8% (inactive). Also, the results for the growth in assay [19] and in [20] were 92.9% (inactive) and 100% (inactive), respectively.
As for `C(=NC1CCCCC1)=NC1CCCCC1`, the growth in assay [1] is 108% (inactive); in assay [2], 101% (inactive) and 91.9% (inactive); in assay [3] it was 87.5% (inactive) and 79.6% (inactive); in assay [4] it was 103% (inactive) and 83.9% (inactive); in assay [5] it was 117% (inactive); in [6], 97.5% (inactive) and 48.6% (inactive). In addition, the growth was 103% (inactive) and 61.4% (inactive) in assay [7]; 104% (inactive) and 87.6% (inactive) in assay [8]; 109% (inactive) in [9]; 97.2% (inactive) and 94.9% (inactive) in assay [10]; 92.8% (inactive) and 94.4% (inactive) in assay [11]; 41.3% (inactive) in assay [12]. Also, the growth was 100% (inactive) and 82.2% (inactive) in [13]; 98% (inactive) and 76.9% (inactive) in [14]; 101% (inactive) and 104% (inactive) in [15]; 97.5% (inactive) in assay [16]; 91.3% (inactive) and 88.7% (inactive) in assay [17]; 104% (inactive) and 51.2% (inactive) in assay [18]. In addition, the growth is 118% (inactive) and 46.3% (inactive) in assay [19]; 77.3% (inactive) in assay [20].
With `CC[C@H](C)[C@H]1O[C@]2(C=C[C@@H]1C)C[C@@H]1C[C@@H](C/C=C(\C)[C@@H](O[C@H]3C[C@H](OC)[C@@H](O[C@H]4C[C@H](OC)[C@@H](NC)[C@H](C)O4)[C@H](C)O3)[C@@H](C)/C=C/C=C3\CO[C@@H]4[C@H](O)C(C)=C[C@@H](C(=O)O1)[C@]34O)O2`, the growth was -70.2% (active) in [1]; -64.3% (active) in [2]; -72.7% (active) in [3]; 13.7% (inactive) in assay [4]; -88.7% (active) in [5]; -16.2% (active) in assay [6]. The growth was -95.5% (active) in assay [7]; -53.1% (active) in assay [8]; -92.3% (active) in [9]; -79.2% (active) in assay [10]; -54.5% (active) in [11]; -40.9% (active) in assay [12]. Besides, the growth is -47.5% (active) in [13]; -63.2% (active) in assay [14]; -76% (active) in [15]; -33.9% (active) in assay [16]; 18.7% (inactive) in assay [17]; -7.23% (active) in assay [18]. The growth is -59.8% (active) in [19] and -43% (active) in assay [20].
`Cc1ccc(S(=O)(=O)n2cc([C@@]3(O)C[C@H](CSC#N)OC3=O)c3ccccc32)cc1`: the growth was 70% (inactive) in [1]; 54.3% (inactive) in [2]; 67.8% (inactive) in assay [3]; 97.5% (inactive) in assay [4]; 40.9% (inactive) in [5]; 78.5% (inactive) in assay [6]. For the same compound, the growth in assay [7] was 66.6% (inactive); in assay [8], 76.3% (inactive); in [9], 49.4% (inactive); in assay [10], 96.2% (inactive); in assay [11], 61% (inactive); in assay [12], 102% (inactive). Further, the growth in [13] was 60.7% (inactive); in [14] it was 56.2% (inactive); in assay [15], 64.2% (inactive); in assay [16] it was 63% (inactive); in assay [17], 66.8% (inactive); in [18], 97.1% (inactive). Besides, the growth in assay [19] is 80.1% (inactive); in assay [20], 31.7% (inactive).
Take `O=C(O)C1C(C(=O)O)C2(Cl)C(Cl)=C(Cl)C1(Cl)C2(Cl)Cl` (stereo not given): the growth in assay [1] is 105% (inactive) and 106% (inactive); in [2], 103% (inactive); in assay [3], 82.3% (inactive) and 93.7% (inactive); in assay [4], 124% (inactive) and 100% (inactive); in [5], 97.7% (inactive) and 103% (inactive); in assay [6], 91.7% (inactive) and 101% (inactive). Moreover, the growth was 104% (inactive) and 116% (inactive) in assay [7]; 104% (inactive) and 102% (inactive) in assay [8]; 107% (inactive) and 98.1% (inactive) in assay [9]; 108% (inactive) in [10]; 108% (inactive) and 113% (inactive) in assay [11]; 90.4% (inactive) and 118% (inactive) in assay [12]. The growth in assay [13] is 103% (inactive) and 101% (inactive); in assay [14], 73.1% (inactive) and 92.2% (inactive); in assay [15], 116% (inactive) and 107% (inactive); in assay [16] it was 99.9% (inactive); in [17], 116% (inactive); in [18], 102% (inactive) and 101% (inactive). Further, the growth in [19] was 95.1% (inactive); in [20] it was 1.8% (active) and 114% (inactive).
On to `O=C1NC(=O)C(=C/C=C/c2ccccc2)C(=O)N1`, for which the growth in [1] is 8.86% (active); in [2] it was -71.6% (active); in assay [3], 24.3% (inactive); in assay [4] it was 53.8% (inactive); in assay [5], 7.65% (active); in [6] it was 27.7% (inactive). In addition, the growth in [7] is 80.9% (inactive); in [8] it was -11.9% (active); in [9] it was -64.4% (active); in assay [10], -34.7% (active); in [11], 74.2% (inactive); in assay [12] it was 84.1% (inactive). For the same compound, the growth in assay [13] was -10.6% (active); in assay [14] it was -64.3% (active); in assay [15] it was 14.8% (inactive); in assay [16] it was 2.5% (active); in assay [17], -12.7% (active); in assay [18] it was 106% (inactive). The growth is -5.93% (active) in assay [19] and -7.03% (active) in assay [20].
